Assay results: PubChem BioAssay (NCI)
This is part of a sample that, as a whole, favours compounds with a hit. Of some 83,000 tested, about 20% had one in any assay.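 Growth was measured after 48 h exposure to one concentration of compound in 96-well plates. Values under 10 count as active.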 Active and inactive are the calls of the source.

Columns and labels:
Test in all cases: NCI-60 one-dose screen, 48 h (100 = growth as untreated, 0 = no growth, -100 = all killed)
Details in all cases: 10 µM unless noted
HCT-15 colon = tested on: HCT-15 colon
HT29 colon = tested on: HT29 colon
SNB-75 CNS = tested on: SNB-75 CNS
SNB-19 CNS = tested on: SNB-19 CNS
U251 CNS = tested on: U251 CNS
PC-3 prostate = tested on: PC-3 prostate
SK-MEL-5 melanoma = tested on: SK-MEL-5 melanoma
UACC-62 melanoma = tested on: UACC-62 melanoma
LOX IMVI melanoma = tested on: LOX IMVI melanoma
SK-MEL-28 melanoma = tested on: SK-MEL-28 melanoma

Measured: growth

CNCCCC12CCC(c3ccccc31)c1ccccc12
inactive: HCT-15 colon 95.4% | HT29 colon 60.4% | SNB-75 CNS 60.2% | SNB-19 CNS 91.5% | U251 CNS 81.1% | PC-3 prostate 71.9% | SK-MEL-5 melanoma 75.3% | UACC-62 melanoma 90.9% | LOX IMVI melanoma 79.6% | SK-MEL-28 melanoma 87.4%

COc1ccc(S(=O)(=O)n2c3ccccc3n3ncc(-c4nnc(C)o4)c23)cc1
inactive: HCT-15 colon 20.3% | HT29 colon 11.2% | SNB-75 CNS 14.1% | SNB-19 CNS 23% | U251 CNS 31.6% | PC-3 prostate 36.5% | SK-MEL-5 melanoma 21.3% | UACC-62 melanoma 27.3% | LOX IMVI melanoma 36.8% | SK-MEL-28 melanoma 65.3%

COc1cc(C(=O)c2cc(C)c3[nH]c4ccc(O)cc4c3c2C)cc(OC)c1OC
active: HCT-15 colon 8.88% | SK-MEL-5 melanoma -49.4%
inactive: HT29 colon 14.5% | SNB-75 CNS 37.3% | SNB-19 CNS 54.1% | U251 CNS 11.5% | PC-3 prostate 24.9% | UACC-62 melanoma 59.8% | LOX IMVI melanoma 13% | SK-MEL-28 melanoma 55.7%

CCCCCCn1c(-c2ccc(C(=O)O/N=C(\N)c3ccc(OC)cc3)cc2)nc(-c2ccccc2)c1-c1ccccc1
inactive: HT29 colon 22% | SNB-19 CNS 32.5% | SK-MEL-5 melanoma 49.9% | UACC-62 melanoma 18.1% | SK-MEL-28 melanoma 42.1%
active: HCT-15 colon -41.1% | SNB-75 CNS -20.3% | U251 CNS -42.9% | PC-3 prostate 3.94% | LOX IMVI melanoma -91.6%

COc1cccc(Cc2nn3cc(-c4ccccc4)nc3s2)c1
inactive: HCT-15 colon 76.9% | HT29 colon 54.6% | SNB-75 CNS 99.7% | SNB-19 CNS 102% | U251 CNS 99.1% | PC-3 prostate 96.5% | SK-MEL-5 melanoma 93.9% | UACC-62 melanoma 91.1% | LOX IMVI melanoma 51.5% | SK-MEL-28 melanoma 113%

Cc1ccc(/C=N\NC(=O)c2[nH]c3ccc(F)cc3c2-c2ccccc2)cc1
active: HT29 colon 2.07% | SK-MEL-5 melanoma -17.1%
inactive: HCT-15 colon 24.1% | SNB-75 CNS 13.7% | SNB-19 CNS 45.9% | U251 CNS 12.4% | PC-3 prostate 15% | UACC-62 melanoma 44.9% | LOX IMVI melanoma 26.5% | SK-MEL-28 melanoma 71.5%

CCc1cccc2c1S/C(=C/c1ccc(OC)cc1)C2=O
inactive: HCT-15 colon 28.1% | HT29 colon 84.5% | SNB-75 CNS 26.6% | SNB-19 CNS 45.2% | U251 CNS 41.7% | PC-3 prostate 33.9% | SK-MEL-5 melanoma 57.2% | UACC-62 melanoma 31.2% | LOX IMVI melanoma 40.3% | SK-MEL-28 melanoma 59.3%

COc1ccc(CN2c3ccccc3CCc3ccccc32)cc1F
inactive: HCT-15 colon 24.9% | SNB-75 CNS 23.2% | SNB-19 CNS 39% | U251 CNS 21.1% | PC-3 prostate 24.1% | SK-MEL-5 melanoma 19.8% | UACC-62 melanoma 24.8% | LOX IMVI melanoma 50.2% | SK-MEL-28 melanoma 50.8%
active: HT29 colon 1.59%

COc1cc(C2CC(c3cccc(Br)c3)=NN2C(C)=O)cc(OC)c1OC (stereo not given)
inactive: HCT-15 colon 13.4% | HT29 colon 13.8% | SNB-75 CNS 12% | SNB-19 CNS 40.8% | U251 CNS 12.2% | PC-3 prostate 37.1% | SK-MEL-5 melanoma 23% | UACC-62 melanoma 14.8% | LOX IMVI melanoma 50.1% | SK-MEL-28 melanoma 70.2%

CN(C)c1ccc2nc3ccc(=[N+](C)C)c([N+](=O)[O-])c-3sc2c1
inactive: HCT-15 colon 32.1% | HT29 colon 59% | SNB-75 CNS 91.6% | SNB-19 CNS 56.6% | SK-MEL-5 melanoma 19.5% | UACC-62 melanoma 34.1% | SK-MEL-28 melanoma 57.8%
active: U251 CNS 6.01% | PC-3 prostate 4.48% | LOX IMVI melanoma 4.03%

Cc1c(C(=O)NCCN2CCOCC2)cn2ncnc(Oc3ccc(NC(=O)Nc4ccc(Cl)c(C(F)(F)F)c4)cc3)c12
inactive: HCT-15 colon 21.8% | SNB-75 CNS 22.4% | SNB-19 CNS 20% | U251 CNS 14.5% | PC-3 prostate 11.4% | UACC-62 melanoma 14.8% | SK-MEL-28 melanoma 16.1%
active: HT29 colon 7.93% | SK-MEL-5 melanoma 6.48% | LOX IMVI melanoma -50.5%

O=C(Nc1ccc(-c2nc(-c3cccc(OCCN4CCOCC4)c3)c(-c3ccnc(Br)c3)[nH]2)cc1)c1ccccc1
active: HCT-15 colon -7.78% | HT29 colon 1.79% | SNB-75 CNS -37.3% | SNB-19 CNS -0.968% | U251 CNS 8.84% | SK-MEL-5 melanoma -92.7% | UACC-62 melanoma -15.9% | LOX IMVI melanoma -58.8% | SK-MEL-28 melanoma -29.5%
inactive: PC-3 prostate 18.3%

Cc1cc2nc3cc(C)c(N)cc3[n+](-c3ccccc3)c2cc1N
inactive: HCT-15 colon 111% | HT29 colon 85.3% | SNB-75 CNS 52.1% | SNB-19 CNS 23.3% | U251 CNS 19.4% | PC-3 prostate 42.5% | SK-MEL-5 melanoma 20.7% | UACC-62 melanoma 53.1% | LOX IMVI melanoma 67% | SK-MEL-28 melanoma 80.7%

Cc1nc2ccccc2n1CC1C(=O)NC(=O)NC1=O
inactive: HCT-15 colon 106% | HT29 colon 107% | SNB-75 CNS 94.1% | SNB-19 CNS 98.5% | U251 CNS 99.4% | PC-3 prostate 103% | SK-MEL-5 melanoma 100% | UACC-62 melanoma 103% | LOX IMVI melanoma 100% | SK-MEL-28 melanoma 108%

Cc1ccc(-c2nc(N3CCN(C(=O)c4ccc(OC(F)(F)F)cc4)CC3)c3ccccc3n2)cc1
inactive: HCT-15 colon 72.8% | HT29 colon 88.9% | SNB-75 CNS 76.2% | SNB-19 CNS 88.4% | U251 CNS 86.1% | PC-3 prostate 63.9% | SK-MEL-5 melanoma 81.5% | UACC-62 melanoma 75.4% | LOX IMVI melanoma 89.4% | SK-MEL-28 melanoma 101%

Cc1cccc2c3c(sc12)C(c1ccc(Cl)cc1)C(C#N)=C(/N=C/c1ccc(Cl)cc1)O3 (stereo not given)
inactive: SNB-19 CNS 23.7% | U251 CNS 24.4% | PC-3 prostate 11% | SK-MEL-5 melanoma 26.4% | UACC-62 melanoma 13.1% | LOX IMVI melanoma 20.9% | SK-MEL-28 melanoma 58.1%
active: HCT-15 colon 8.99% | HT29 colon 6.06% | SNB-75 CNS -3.88%

CCOC(=O)C1=C(N)Oc2c(sc3c(C)cccc23)C1c1ccc(F)cc1 (stereo not given)
inactive: SNB-19 CNS 26.3% | U251 CNS 19.4% | PC-3 prostate 12% | SK-MEL-5 melanoma 16.3% | UACC-62 melanoma 17.4% | LOX IMVI melanoma 14% | SK-MEL-28 melanoma 56.8%
active: HCT-15 colon 6.3% | HT29 colon 2.47% | SNB-75 CNS -4.15%

NS(=O)(=O)c1ccc(N=Nc2ccc(-c3nn4cc(-c5ccccc5)nc4s3)cc2)cc1
inactive: HCT-15 colon 99.2% | HT29 colon 99.1% | SNB-75 CNS 86.1% | SNB-19 CNS 108% | U251 CNS 99.7% | PC-3 prostate 94% | SK-MEL-5 melanoma 101% | UACC-62 melanoma 101% | LOX IMVI melanoma 96.9% | SK-MEL-28 melanoma 105%

CN1CCN(c2ccc(-c3cc4c(Nc5ccc(F)c(Cl)c5)ncnn4c3)cn2)CC1
active: HCT-15 colon 7.04%
inactive: HT29 colon 16.1% | SNB-75 CNS 72% | SNB-19 CNS 96.2% | U251 CNS 82.5% | PC-3 prostate 94.2% | SK-MEL-5 melanoma 100% | UACC-62 melanoma 106% | LOX IMVI melanoma 85.2% | SK-MEL-28 melanoma 87.6%

COc1cc(C(=O)/C=C/c2ccc(OCCCCCC[P+](c3ccccc3)(c3ccccc3)c3ccccc3)cc2)cc(OC)c1OC
active: HCT-15 colon -54.7% | HT29 colon -14.1% | SNB-75 CNS -11.1% | SNB-19 CNS -73.3% | U251 CNS -100% | PC-3 prostate -54.9% | SK-MEL-5 melanoma -100% | UACC-62 melanoma -80.3% | LOX IMVI melanoma -100% | SK-MEL-28 melanoma -60.4%

NC(=O)Nc1ccc2ncnc(Nc3ccc(Cl)cc3)c2c1
inactive: HCT-15 colon 93.1% | HT29 colon 91.6% | SNB-75 CNS 95% | SNB-19 CNS 78.6% | U251 CNS 95.7% | PC-3 prostate 79% | SK-MEL-5 melanoma 89.2% | UACC-62 melanoma 87.9% | LOX IMVI melanoma 95.5% | SK-MEL-28 melanoma 106%

Cc1nn(-c2ccccc2)c(-n2ccnc2)c1/C=N/Nc1nc(-c2ccc(F)cc2)cs1
inactive: HCT-15 colon 76.8% | HT29 colon 81.2% | SNB-75 CNS 73.7% | SNB-19 CNS 87.1% | U251 CNS 74.4% | PC-3 prostate 65.5% | SK-MEL-5 melanoma 31.4% | UACC-62 melanoma 74.9% | LOX IMVI melanoma 83.7% | SK-MEL-28 melanoma 97.6%

O=c1[nH][n+](-c2ccc(Br)cc2)no1
active: UACC-62 melanoma 9.27% | LOX IMVI melanoma 7.47%
inactive: HCT-15 colon 33.5% | HT29 colon 90% | SNB-75 CNS 77.1% | SNB-19 CNS 77.8% | U251 CNS 73.3% | PC-3 prostate 70.7% | SK-MEL-5 melanoma 57.8% | SK-MEL-28 melanoma 61.2%

c1ccc2cc(C[n+]3ccn(CCCCCCn4cc[n+](Cc5ccc6ccccc6c5)c4)c3)ccc2c1
inactive: HCT-15 colon 96.4% | HT29 colon 22.8% | SNB-75 CNS 26.7% | SNB-19 CNS 48.8% | U251 CNS 34.4% | PC-3 prostate 65.4% | SK-MEL-5 melanoma 42.3% | UACC-62 melanoma 50.1% | LOX IMVI melanoma 66.8% | SK-MEL-28 melanoma 63.4%

CCCCn1c(-c2ccc(-c3nc(-c4ccc(Cl)cc4)no3)cc2)nc(-c2ccccc2)c1-c1ccccc1
inactive: HCT-15 colon 77.2% | HT29 colon 90.2% | SNB-75 CNS 80.5% | SNB-19 CNS 83.5% | U251 CNS 87% | PC-3 prostate 70.4% | SK-MEL-5 melanoma 97.9% | UACC-62 melanoma 71.5% | LOX IMVI melanoma 31.3% | SK-MEL-28 melanoma 90.8%
